The entries come from a sample that favours hits as a whole.
TDP1 cell noCPT = qHTS for Inhibitors of human tyrosyl-DNA phosphodiesterase 1 (TDP1): qHTS in cells in absence of CPT. Potency, µM (titrated, usually from 46.2 µM), most hits filed as inhibitors. AID 686978, 2013. 420,000 tested, 15% active. DT40 Tdp1-/- hTDP1 cells, no CPT, ATP luminescence, 48 h; further: nearly all actives have a fitted effect of over 55% in size
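A cellular qHTS used chicken DT40 cells lacking endogenous Tdp1 but carrying stably transfected human TDP1. Compounds were applied without camptothecin, and cell growth kinetics were judged by ATP-dependent luminescence after ≥48 hr.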
12-LOX inh = ALOX12 (human) lipoxygenase inhibition | P18054 | purified 12hLO, xylenol orange hydroperoxide absorbance | Potency, µM (highest dose often 108 µM), most hits filed as inhibitors | 580,000 tested, 1.1% active
Target sequence (P18054 whole entry, looked up): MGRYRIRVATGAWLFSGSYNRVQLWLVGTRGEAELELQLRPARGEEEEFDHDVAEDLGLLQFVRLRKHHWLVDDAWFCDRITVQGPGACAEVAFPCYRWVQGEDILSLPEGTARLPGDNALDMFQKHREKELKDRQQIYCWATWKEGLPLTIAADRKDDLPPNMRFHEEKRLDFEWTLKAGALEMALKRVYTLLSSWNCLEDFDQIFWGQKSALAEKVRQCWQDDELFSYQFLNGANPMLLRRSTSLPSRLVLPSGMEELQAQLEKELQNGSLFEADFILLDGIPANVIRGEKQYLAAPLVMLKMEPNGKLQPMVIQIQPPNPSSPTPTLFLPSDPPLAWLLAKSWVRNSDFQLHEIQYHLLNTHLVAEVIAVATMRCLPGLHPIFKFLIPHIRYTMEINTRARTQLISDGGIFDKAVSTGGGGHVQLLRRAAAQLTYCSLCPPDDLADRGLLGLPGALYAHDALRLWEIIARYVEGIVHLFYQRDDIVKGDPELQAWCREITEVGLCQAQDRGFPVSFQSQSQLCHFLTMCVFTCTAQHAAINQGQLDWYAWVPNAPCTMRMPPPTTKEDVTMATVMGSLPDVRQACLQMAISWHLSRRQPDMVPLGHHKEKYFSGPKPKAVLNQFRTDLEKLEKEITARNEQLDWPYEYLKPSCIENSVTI
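Purified human 12hLO at 150 nM in 25 mM Hepes, 0.01% Triton X-100, pH 7.0, preincubated 15 min at room temperature with compound. Reaction started with 40 uM arachidonic acid, 30 min at room temperature. Hydroperoxide measured by Fe-xylenol orange, 573/405 nm absorbance ratio.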
IL1B secr inh = inhibitors of inflammasome signaling (IL-1 beta secretion); AID 743279; activity change, % at 57.5 µM; 360,000 tested, 4.7% active; THP-1 LPS/ATP IL-1B secretion, AlphaLISA, 16 h; stronger effect = lower value; in the data active means activity change below about -50%; inconclusive means mostly about -30% to -49%
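THP-1 cells pretreated 1 hr with compounds (up to 57.5 uM final), then stimulated with LPS (250 ng/mL final) plus ATP (1.25 mM final); secreted IL-1B measured by AlphaLISA after 16 hr, decreased signal indicating inhibition.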
HT1080NT lethal = kills 2HG-producing HT-1080-NT fibrosarcoma cells | HT-1080-NT fibrosarcoma viability, CellTiter-Glo ATP luminescence, 48 h | Potency, µM (highest dose often 46.1 µM), hits mostly cytotoxic | 360,000 tested, 1.6% active | AID 686970;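 further: NT is the 2HG producing partner of a matched IDH1 knockdown line; nearly all actives have a fitted effect of over 55% in size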
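750 cells/well, RPMI + 5% FBS; 2 h settle, compound pin-transfer, 48 h at 37 degrees C. CellTiter-Glo 10 min RT, luminescence. Normalized to DMSO and media-only wells.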
DT40 TDP1 CPT = growth inhibition of DT40 Tdp1-/-;hTDP1 cells with camptothecin (screen for TDP1 inhibitors). chicken DT40 Tdp1-/-;hTDP1 cells + 20 nM CPT, ATP luminescence, 48 h. 420,000 tested, 12% active. AID 686979. Potency, µM (series often up to 46.2 µM), hits mostly inhibitors; further: nearly all actives have a fitted effect of over 55% in size
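Chicken DT40 Tdp1-/- cells stably complemented with human TDP1 were seeded at 400 cells/well in medium containing 20 nM camptothecin, exposed to pin-transferred compounds, and grown at 37 °C for at least 48 hr. Viability was read as ATP luminescence.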
HT1080 IDH1KD tx = kills HT-1080 cells with IDH1 knockdown; HT-1080 IDH1 knockdown viability, ATP luminescence, 48 h; Potency, µM (series often up to 46.1 µM), hits mostly cytotoxic; 360,000 tested, 2% active
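Cytotoxicity counter-line: IDH1KD HT-1080, 48 h, CellTiter-Glo. Curves classed by r2, magnitude and activity.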
A number is an active result; – = inactive; ? = inconclusive; · = not tested or not shown; [ ] = remark or other dose. Unless noted, the call rests on the fitted dose curve; in most records, active means well fitted curve in the direction sought with a large enough effect; inconclusive means small, poorly fitted or top-dose-only effect, or another doubt; inactive means no such curve, though single readings can be large; an effect the other way counts as inactive or inconclusive.

SMILES | TDP1 cell noCPT | 12-LOX inh | IL1B secr inh | HT1080NT lethal | DT40 TDP1 CPT | HT1080 IDH1KD tx
O=C(C1CC1)N1CCc2cc(S(=O)(=O)NCc3ccccc3)ccc21 | ? | – | – | ? | 23µM | –
Cc1ccc(-n2ncc3c(NCCCc4ccccc4)ncnc32)cc1 | – | – | · | · | – | ·
Nc1c(Cl)cc(C2=NCCn3nc4cc(C(F)(F)F)ccc4c32)cc1Cl | 21µM | – | ? | – | 21µM | –
CC(Sc1ncccn1)c1cccc(NC(=O)c2ccccc2)c1 (stereo not drawn) | · | – | · | · | · | ·
CC(C)CN1C(=O)c2cccn2CC1CN (stereo not drawn) | · | – | · | · | · | ·
COc1ccccc1-c1nccc(NCc2cccs2)n1 | ? | 13µM | · | · | 21µM | ·
Cc1cc(CNC(=O)[C@@H]2CCC[C@@H](NCc3ccc(C(F)(F)F)cc3)CN(C)C(=O)C2)no1 | · | – | · | · | · | ·
CCOC(=O)N1CCc2c(sc3c2c(=O)n(-c2ccc(CC)cc2)c(=O)n3CC(=O)c2ccc(F)cc2)C1 | ? | – | · | · | 13µM | ·
COc1ccc(OC)c(NC(=O)Nc2nc(C(C)N)cs2)c1 (stereo not drawn) | ? | – | -68.9 | – | – | –
COc1ccc(CNC(=O)C2(C)Cc3c(-c4cccc(NC(C)=O)c4)ccnc3O2)cc1OC (stereo not drawn) | 18µM | – | – | – | ? | ?
COCC(=O)OCC(=O)Nc1ccccc1-c1ccccc1 | – | – | – | – | – | –
CC(=O)O[C@]1(C(C)=O)CC[C@H]2[C@@H]3C=C(Cl)C4=CC(=O)[C@@H]5C[C@@H]5[C@]4(C)[C@H]3CC[C@@]21C | 21µM | – | – | – | ? | –
CC(=O)N1CCC2(CC1)CN(C(=O)c1ccnc(N)c1)Cc1ccccc1O2 | · | –[6.33 µM] | · | · | · | ·
CCOC(=O)c1c(NC(=O)CSc2nnnn2C)sc(C)c1-c1ccc(C)cc1 | 16µM | – | ? | ? | ? | 8.9µM
Cc1ccc(NC(=O)C(Cc2c[nH]c3ccccc23)NC(=O)OC(C)(C)C)c(C)c1 (stereo not drawn) | ? | – | · | · | ? | ·
Cc1cc(C)n(-c2nnc(NC(C)(C)C)nn2)n1 | – | – | – | – | – | –
Cc1cccc2cc(CN(Cc3cccs3)C(=S)NCC3CCCO3)c(=O)[nH]c12 (stereo not drawn) | ? | – | – | – | ? | –
COc1ccc(C(NC(=O)C2CCN(Cc3ccc(Oc4ccccc4)cc3)CC2)c2ccccn2)cc1 (stereo not drawn) | 16µM | – | ? | 15µM | 16µM | 23µM
Cc1nnc(NCc2ccco2)c2ccccc12 | – | – | – | – | – | –
COc1cc(C(=O)Nc2c(NC3CCCCC3)c3ccccc3oc2=O)ccc1OC(C)=O | · | – | · | · | · | ·
C[C@H]1CN([C@@H](C)CO)C(=O)CCCn2cc(nn2)CO[C@@H]1CN(C)S(=O)(=O)c1ccc(F)cc1 | · | – | · | · | · | ·
Cc1ccccc1NC(=O)c1sc(NC(=O)COc2ccccc2)c(C#N)c1C | 18µM | – | – | – | ? | –
O=C(NCCc1csc(-c2cccnc2)n1)c1ccccc1 | – | – | – | – | – | –
Cc1ccc(C)c(-n2nnnc2Sc2nc([N+](=O)[O-])nn2C)c1 | ? | – | – | – | ? | –
CCOc1ccccc1N(C)C(=O)c1cc2c(=O)n(CC)c3ccccc3c2s1 | 21µM | – | -68 | – | 21µM | –
SMILES | TDP1 cell noCPT | 12-LOX inh | IL1B secr inh | HT1080NT lethal | DT40 TDP1 CPT | HT1080 IDH1KD tx
CC(=O)N1CCC(N(CCCN2CCC(C)CC2)C(=O)Nc2ccccc2C)CC1 | · | – | · | · | · | ·
CCNC(=O)c1cc2c(c(-c3cccc(-c4cccnc4)c3)n1)[C@H](CCO)N(S(C)(=O)=O)C2 | 4.1µM | – | – | ? | 4.6µM | 2.3µM
Cc1csc(CNc2ncnc3ccc(-c4ccc5c(c4)OCCO5)cc23)c1 | · | 8.91µM | · | · | · | ·
COc1ccc(-c2cnc3c(NC(C)=O)cc(-c4cccc(C(=O)NCCN(C)C)c4)cn23)cc1OC | 11.6µM | – | ? | ? | ? | 32.6µM
COc1cccc(CN2C(=O)c3ccccc3Sc3ccc(C(=O)N(C)Cc4ccccc4)cc32)c1 | 18.4µM | – | · | · | ? | ·
COc1ccc(-c2n[nH]c(=S)n2-c2ccccc2C)cc1OC | – | ? | – | – | – | –
Cc1onc(-c2ccccc2)c1C(=O)N1CCN(S(=O)(=O)c2ccccc2Br)CC1 | 15µM | – | – | – | ? | –
O=C(Nc1ccc(Oc2ccccc2)cc1)c1ccc(F)c(S(=O)(=O)N2CCN(c3ccccc3F)CC2)c1 | 4.61µM | – | · | · | 5.8µM | ·
CCC(C)(c1nnnn1-c1c(C)cccc1C)N(N=O)c1cccc(C(F)(F)F)c1 (stereo not drawn) | 21µM | – | – | – | 26µM | –
Cc1ccc(C(=O)NC(Nc2ccc(C)c(C)c2)C(Cl)(Cl)Cl)cc1 (stereo not drawn) | · | – | · | · | · | ·
CN1CCCN(C(=O)Cc2cccs2)c2ccccc21 | · | – | · | · | · | ·
O=c1c2c3c(sc2ncn1/N=C/c1ccc([N+](=O)[O-])o1)CCCC3 | 2.3µM | ? | -89 | ? | 2.6µM | ?
CC(C)c1ccc(NC(=O)C2CC(=O)N=C(N)S2)cc1 (stereo not drawn) | – | – | – | – | – | –
O=C(c1ccc2c(c1)N(Cc1cccc(Cl)c1)C(=O)c1ccccc1S2=O)N1CCC(Cc2ccccc2)CC1 (stereo not drawn) | 4.6µM | – | · | · | 3.3µM | ·
Nc1cc(N)c2c(c1)C(=O)c1ccccc1-2 | ? | – | ? | – | – | –
O=S(=O)(c1ccccc1)N1CCC(Cc2nncn2-c2ccccc2)CC1 | · | – | · | · | · | ·
CCS(=O)(=O)Nc1cc(C(=O)O)ccc1C | – | ? | – | – | – | –
CC1CCc2c(sc3nnn(CC(=O)Nc4c(C(C)C)cccc4C(C)C)c(=O)c23)C1 (stereo not drawn) | 15µM | – | · | · | ? | ·
C=CCNC(=O)C/C(C)=N/NC(=O)C(C)C | · | – | · | · | · | ·
Cc1ccc([C@H]2CN(C(=O)CN3CCOC3=O)C[C@@H]2N)o1 | · | – | · | · | · | ·
Cc1nc([C@@H]2CN(C(=O)CCc3c[nH]c4ccccc34)C[C@H]2C(N)=O)n[nH]1 | · | – | · | · | · | ·
Cc1cc(C)n(-c2nc(NC(C)C)nc(NC(C)C)n2)n1 | 1.46µM | – | – | – | 1.03µM | –
Cc1ccc(NC(=O)CC2Sc3ccccc3NC2=O)c(Br)c1 (stereo not drawn) | ? | – | · | · | ? | ·
Cc1cccc(N2CCN(S(=O)(=O)c3cc(C(=O)Nc4ccc(Oc5ccccc5)cc4)ccc3F)CC2C)c1 (stereo not drawn) | 2.91µM | ? | · | · | 2.06µM | ·
